Shown are actives, neighbours in structure and some others; about 4.7% of the full set was active somewhere.
D1 antag: Antagonist of Human D 1 Dopamine Receptor: qHTS. D(1A) dopamine receptor (Homo sapiens), P21728. HEK293 TREx D1 cells, calcium flux, dopamine EC80; hits give low values. activity change, negative = inhibition, % at 10 µM. hit rate 3.2% among 360,000. AID 504652, 2011; in the data active = activity change below about -30%
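Calcium flux readout: force-coupled, inducible Hek293 Trex D1 line, cells induced overnight at 30 C with tetracycline, dye-loaded 30–90 min at RT. Antagonism scored against EC80 dopamine challenge given 180 s after compound.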
D1 potentiator: Potentiators of Human D1 Dopamine Receptor: qHTS; hit rate 0.036% among 360,000; D(1A) dopamine receptor (Homo sapiens), P21728; HEK293 TREx D1 cells, calcium flux, dopamine EC20 potentiation; AID 504651, 2011; potentiation, % at 10 µM; in the data active = potentiation above about 30%
D1 ag: Allosteric Agonists of the Human D1 Dopamine Receptor: qHTS | activation, % at 2 µM | hit rate 1% among 360,000 | D(1A) dopamine receptor (Homo sapiens), P21728 | HEK293 T-REx D1 cells, calcium flux, agonist mode
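Inducible HEK293 T-REx D1 cells, force-coupled to calcium signalling, were plated at 4000 cells/well with tetracycline and held overnight at 30 C. After no-wash calcium dye loading, compound-evoked calcium rise over 180 s flagged agonists.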
TRHR agonist: qHTS for Small Molecule Agonists and Allosteric Enhancers of Human TRH Receptor: Primary Screen for Agonists; TRHR cells, calcium flux fluo-8, FDSS agonist mode; activation, % at 2 µM; hit rate 0.18% among 360,000; AID 493084, 2011
Target sequence (P34981 whole entry, looked up): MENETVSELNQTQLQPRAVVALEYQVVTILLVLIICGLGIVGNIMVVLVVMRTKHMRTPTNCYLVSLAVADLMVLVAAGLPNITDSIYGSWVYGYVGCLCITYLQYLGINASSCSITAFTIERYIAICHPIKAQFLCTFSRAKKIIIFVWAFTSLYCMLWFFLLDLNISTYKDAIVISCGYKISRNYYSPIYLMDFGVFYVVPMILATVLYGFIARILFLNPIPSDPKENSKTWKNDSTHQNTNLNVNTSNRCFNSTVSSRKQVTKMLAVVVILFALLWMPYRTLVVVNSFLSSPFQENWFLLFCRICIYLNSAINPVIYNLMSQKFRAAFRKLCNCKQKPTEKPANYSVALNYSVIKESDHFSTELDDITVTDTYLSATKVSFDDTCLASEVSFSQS
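Agonist-mode FDSS calcium read (Ex 480/Em 530, 1 s cycles) in 1536-well TRHR cells with fluo-8 dye, after 10-cycle baseline and 23 nL compound addition; TRH at EC20 (10 nM final) added afterwards for the enhancer phase.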
TRHR enhancer: qHTS for Small Molecule Agonists and Allosteric Enhancers of Human TRH Receptor: Primary Screen for Enhancers. Thyrotropin-releasing hormone receptor (Homo sapiens), P34981. hit rate 0.66% among 360,000. enhancement, % at 2 µM. AID 493056, 2011. TRHR cells, fluo-8 calcium fluorescence, EC20 TRH enhancement; in the data active = enhancement above about 30%
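Enhancer read-out: after compound pinning and an initial kinetic agonist-mode read, an EC20 of TRH (10 nM final) was injected and fluo-8 calcium signal (Ex 480/Em 530) followed at 1 s/cycle for 100 cycles in TRHR-expressing cells.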
Large screens that a line does not name were inactive; ! = a repeat was not active. Rule as the data show it, unless noted: active = activation above about 30%; inactive = the rest.

Cc1ccc(S(=O)(=O)N2CCC(=O)N2)cc1	D1 antag -67.8
CCCCn1c(N)c(N(CCOC)C(=O)c2ccc(C)c(S(=O)(=O)N3CCCCC3)c2)c(=O)[nH]c1=O	D1 antag -38.0
Cn1c(=O)oc2cc(S(=O)(=O)N3CCc4ccccc43)ccc21	D1 ag 38
COc1ccc(S(=O)(=O)N(CCc2ccccc2)CC(=O)Nc2cc(C)ccc2C)cc1	none
CC1=C(C(=O)Nc2ccccc2C)C(c2cccnc2)n2nc(SCc3ccccc3F)nc2N1 (stereo unspecified)	none
CCc1ccc(NC(=O)CSc2nc(CSc3ccc(C)cc3)cc(=O)[nH]2)cc1	none
O=C(CC1(O)C(=O)N(CCc2ccccc2)c2ccc(Br)cc21)c1ccc(F)cc1 (stereo unspecified)	none
CCOC(=O)N1CCN(C(=O)c2c[nH]c3ccc(S(=O)(=O)N(C)c4cccc(C)c4)cc3c2=O)CC1	none
CCN(c1cccc(C)c1)S(=O)(=O)c1ccc(-c2cc(C)no2)s1	none
CC(=O)c1nc2ccccc2n1S(=O)(=O)c1ccc(C)cc1	none
CCOC(=O)C(Cc1ccccc1)NC(=O)CCc1nnc2ccc(N3CCOCC3)nn12 (stereo unspecified)	D1 antag -30.3
O=C(CSc1nc2cc(S(=O)(=O)N3CCOCC3)ccc2o1)Nc1c(F)cccc1F	D1 antag -32
COc1ccc(Cn2c(C(=O)O)c(CNCC(C)c3ccccc3)c3ccc(OC)cc32)cc1 (stereo unspecified)	none
Nc1c(C(O)(C(F)(F)F)C(F)(F)F)cc(C(O)(C(F)(F)F)C(F)(F)F)c2ccccc12	D1 ag 40
O=C(Nc1ccc(C(=O)Oc2ccccc2)c(O)c1)c1ccco1	D1 antag -36
Cc1nc(SCC(=O)Nc2ccccc2F)[nH]c(=O)c1Cc1ccccc1	none
CCOP(=O)(OCC)c1nc(-c2ccc(Cl)cc2Cl)oc1N1CCCCC1	none
O=C(Nc1nnc(-c2ccc3c(c2)CCCC3)o1)c1ccc(Cl)cc1Cl	D1 ag 36
CC(C)N(C(=O)CSc1ccc(S(=O)(=O)N2CCCCC2)cn1)c1ccccc1	D1 antag -37
COC(=O)c1cc2occc2n1Cc1ccc(F)cc1Cl	none
O=C(NC(=S)N1CCN(C/C=C/c2ccccc2)CC1)c1ccc(F)cc1	none
CCOc1ccc(-c2nc(CNC(=O)NC3CCCCC3)c(C)o2)cc1	none
Nc1nonc1C(=O)NCCNCc1ccccc1F	none
CCCc1cc(C(=O)Nc2cc(Br)ccc2O)no1	D1 ag 40
Cc1ccc(C[C@@H](NS(=O)(=O)c2ccc(C(=O)O)cc2)C(=O)O)cc1	none
CCc1ccc(CN2CCC(n3nccc3NC(=O)C3CCCC3)CC2)cc1	D1 potentiator 31.7
CCn1c2ccccc2c2nnc(SCC(=O)Nc3ccccc3OC)nc21	D1 antag -32.9
CCc1ccc(-c2cc(C)no2)cc1S(=O)(=O)NCCc1ccc(OC)c(OC)c1	D1 antag -36
CCSc1nsc(NC(=O)Nc2cccc(F)c2)n1	D1 antag -44.5, D1 ag 42.0
CC(C)[C@H](NC(=O)C1CCN(S(=O)(=O)c2ccccc2)CC1)C(=O)NCc1ccncc1	none
N=c1n(CCN2CCCCC2)c2ccccc2n1CC(O)c1ccc(Cl)c(Cl)c1 (stereo unspecified)	D1 ag 65.0
CC(C)c1ccc(CNc2nc(-c3ccco3)nn2S(=O)(=O)c2ccccc2)cc1	none
CC1CCN(C(=O)CSc2n[nH]c(-c3cccs3)n2)CC1	none
CN(c1ccc(OCC(=O)OCC(=O)Nc2ccccc2)cc1)S(=O)(=O)c1cccs1	D1 antag -47
CSc1ccccc1NC(=O)CN(C)Cc1ccc(Br)cc1	none
Cc1[nH]n(C2=NCCS2)c(=O)c1N=Nc1cccc(C(F)(F)F)c1	D1 ag 61.6
CC1=NN(C(=O)c2ccc(Cn3cc([N+](=O)[O-])cn3)cc2)C(O)(C(F)(F)F)C1 (stereo unspecified)	D1 ag 42
CCc1nc2sc3c(N4CCC(C)CC4)ncnc3c2c2c1CCCC2	none
COc1ccc(-c2c(C)nn(Cc3ccccc3)c2N)cc1	TRHR enhancer 30
O=C(CN1C(=O)S/C(=C/c2ccccn2)C1=O)N1CCOCC1	none
COc1ccc(NS(=O)(=O)c2ccc(-n3cccn3)cc2)cc1OC	D1 antag -33
CCc1ccc(-n2c(=O)c3c4c(sc3n(CC(=O)NCCCOC)c2=O)CCC4)cc1	none
O=C(CSc1nnc(-c2cccc(F)c2)c(-c2cccc(F)c2)n1)NC1CCCCC1	none
COc1cccc(NC(=O)Nc2cc(-c3cn4cccnc4n3)ccc2OC)c1	TRHR enhancer 34
COc1ccc(NC(=O)Cc2c(C(=O)O)n(C)c3ccccc23)cc1OC	none
COc1ccc(S(=O)(=O)N2CCC(N3CCN(Cc4ccc(F)cc4)C(=O)C3=O)CC2)cc1	D1 antag -36
CN(c1cccc(Cl)c1)S(=O)(=O)c1cccc(C(=O)NN2CCOCC2)c1	D1 antag -37.5 (no result: D1 potentiator)
CCOc1ccc(NC(=O)CCn2cccn2)cc1	none
N#C/C(=C(/O)c1ccc(Br)s1)c1nc2ccccc2[nH]1	D1 antag -45
c1ccc(CNc2ncnc3nc[nH]c23)cc1	none
CCNC(=S)N(Cc1cc2cc(C)cc(C)c2[nH]c1=O)C1CCCC1	D1 antag -47.1
CCOCCCn1c(SCC(=O)Nc2cccc(OC)c2)nc2ccccc2c1=O	D1 antag -46!
Cc1cc2nc(-c3ccc[nH]c3=O)[nH]c2cc1C	D1 antag -65
CCOC(=O)C1CCN(Cc2oc(CO)cc(=O)c2O)CC1	TRHR enhancer 30.4
CCc1ccc(C(=O)CSc2nc(-c3ccccc3)nc3c2CCCC3)cc1	none
Cc1ccc(-n2c(CCC(=O)O)ccc2-c2cccs2)cc1	none
O=[N+]([O-])c1ccc(-c2nc(Nc3cccc(O)c3)c3ccccc3n2)cc1	D1 antag -33
COc1ccccc1-c1noc(-c2ccc(NC3CCCC3)c([N+](=O)[O-])c2)n1	D1 antag -40
